This is part of a sample that, as a whole, favours compounds with a hit. Of some 83,000 tested, about 20% had one in any assay.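 The endpoint reported here, percent growth, reads 100 for growth as untreated, 0 for no net growth and -100 for all cells dead.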 The source made the active and inactive calls. Rule for the calls: active = growth percent below 10; inactive = the rest.

Data on 37 molecules can be found in PubChem BioAssay (NCI).

The subject of the first test is NCI-H226 lung. Description: NCI-60 one-dose screen, 48 h (100 = growth as untreated, 0 = no growth, -100 = all killed). To be noted: 10 µM unless noted.
As for `OCCNCCNc1c2ccccc2nc2ccccc12`, the growth was 58.3% (inactive).

With `CC[C@H](Nc1ncnc(N)c1C(N)=O)c1nc2cccc(NCc3ccc(C(=O)NO)cc3)c2c(=O)n1-c1ccccc1`, the growth is 102% (inactive).

Consider `CCCCCCCCCc1cc(CN2CCCCC2)c(O)c(CN2CCCCC2)c1`, for which the growth is 75.9% (inactive).

For `CN1CCN(Cc2ccc(NC(=O)c3cncc(C#Cc4cnc(N)c5cccnc45)c3)cc2C(F)(F)F)CC1`, the growth was -18.6% (active).

For `C=C1CC2(OC1=O)C(=O)N(CCCCCCCCCCCCN1C(=O)C3(CC(=C)C(=O)O3)c3ccccc31)c1ccccc12` (configuration not stated), the growth is 78.6% (inactive).

With `Cn1c2ccccc2c2c3c(c4c5ccccc5[nH]c4c21)C(=O)N(N)C3=O`, the growth is 53.4% (inactive).

Regarding `Cn1c2ccccc2c2c3c(c4c5ccccc5n(CCCCCC#N)c4c21)C(=O)N(O)C3=O`, the growth is 25.1% (inactive).

Turning to `COC(/C=C/c1ccc([N+](=O)[O-])cc1)OC`, the growth is 106% (inactive).

Consider `O=C(CNC1C2CC3CC(C2)CC1C3)Sc1nnc2sc3ccccc3n12` (configuration not stated), for which the growth was 91.3% (inactive).

Consider `C=CC[N+]1(CC)CCN=C1CCCCCCCCCCCCCCCCC` (configuration not stated), for which the growth is -50% (active).

For the molecule `CN1CCN(Cc2ccc(NC(=O)c3[nH]ncc3Nc3ccnc4ccsc34)cc2)CC1`, the growth was 5.11% (active).

Take `CN1/C(=C\C=C\C2=[N+](C)c3ccccc3C2(C)C)C(C)(C)c2ccccc21`: the growth is 5.56% (active).

Consider `CS(=O)(=O)c1ccc(-c2cnc3ccc(-c4cccc(S(C)(=O)=O)c4)nn23)cc1`, for which the growth was 65.1% (inactive).

On to `COc1ccc(C/C(C)=C(\c2ccc(OCCN3CCCCCC3)cc2)c2ccc(OC(=O)C3CCCCC3)cc2)cc1`, for which the growth was 78.3% (inactive).

The next test has as its system NCI-H322M lung. Described as above. The note with it: 10 µM unless noted.
On to `CNC(=O)c1cc(Oc2ccc3nc(NC(=O)Nc4ccc(CN5CCOCC5)c(C(F)(F)F)c4)sc3c2)ccn1`, for which the growth is 49.6% (inactive).

Regarding `Cc1cc(N/N=C/c2nc(-c3ccc(Cl)cc3)oc2C)c2cc(Br)ccc2n1`, the growth is 72.5% (inactive).

With `COc1cc(-c2cc(-c3nc4ccc(Cl)cc4[nH]3)[nH]n2)cc(OC)c1OC`, the growth was 51.4% (inactive).

As to `COc1ccc(-c2cc(-c3cccnc3)nc3sc4c(=O)n(-c5ccc(C)cc5)cnc4c23)cc1OC`, the growth was 92.4% (inactive).

`CN(C)c1ccc(/C=C\C2=[N+](C)c3ccccc3C2(C)C)cc1`: the growth is 23.7% (inactive).

With `COc1ccc(-c2cc(-c3cccnc3)nc3sc4c(=O)n(-c5ccc(C)cc5)nnc4c23)cc1OC`, the growth was 97.6% (inactive).

On to `COc1ccc(C/C(C)=C(\c2ccc(Cl)cc2)c2ccc(OCCN3CCCCCC3)cc2)cc1`, for which the growth was 86.8% (inactive).

With `O=C1C=CC(=O)N1c1ccc(Cc2ccc(N3C(=O)C=CC3=O)cc2)cc1`, the growth is 100% (inactive).

`CN1CCN(Cc2ccc(NC(=O)c3[nH]ncc3Nc3ncnc4[nH]ccc34)cc2)CC1`: the growth was 3.32% (active).

As to `O=C(Nc1ccc(Oc2ccc(F)cc2)c(Cl)c1)c1cccnc1`, the growth was 101% (inactive).

With `OC(c1cccc(C(F)(F)F)c1)c1cnccc1NC1CCCCCC1` (configuration not stated), the growth was 46.3% (inactive).

In the case of `NS(=O)(=O)c1ccc(Nc2nc3n[nH]c(Nc4ccccc4)c3c(=O)[nH]2)cc1`, the growth is 101% (inactive).

For the molecule `O=C1/C(=C/c2ccccc2)CN(CCC(=O)N2C/C(=C\c3ccccc3)C(=O)/C(=C/c3ccccc3)C2)C/C1=C\c1ccccc1`, the growth is 90.4% (inactive).

For `CN1CCN(Cc2ccc(NC(=O)c3[nH]ncc3Nc3ncnc4c3CCC4)cc2)CC1`, the growth was 16.5% (inactive).

`O=C1C(=O)N(CCCCn2cc(CO)nn2)c2ccccc21`: the growth was 108% (inactive).

With `Cc1cc(Nc2nc(N3CCN(C)CC3)nc3ccccc23)n[nH]1`, the growth is 86.4% (inactive).

Regarding `CC(=O)C1=C(O)C=C2Oc3c(C(=O)/C=C/c4cc(Cl)cc(Cl)c4)c(O)c(C)c(O)c3[C@]2(C)C1=O`, the growth is -28.9% (active).

Take `O=C(Nc1ccc(CN2CCOCC2)cc1)c1[nH]ncc1Nc1ncnc2sccc12`: the growth was 6.2% (active).

For the molecule `COc1cc(-c2c3sc(=O)[nH]c3nc3c2c(=O)[nH]n3C(C)C)cc2c1OCO2`, the growth was 99.9% (inactive).

Consider `O=C1/C(=C/c2ccc(Cl)c(Cl)c2)CN(C(=O)CCN2CCC(=NO)CC2)C/C1=C\c1ccc(Cl)c(Cl)c1`, for which the growth was -78.7% (active).

For `CCN(CC)CCCC(C)Nc1ccnc2c(OC)cccc12` (configuration not stated), the growth was 141% (inactive).

Take `COc1ccc(-c2cn3c(-c4ccc(OC)cc4)cnc3c(Oc3ccc4c(C)cc(=O)oc4c3)n2)cc1`: the growth is 82% (inactive).

In the case of `CN1CCN(Cc2ccc(NC(=O)c3[nH]ncc3Nc3ncnc4sccc34)cc2)CC1`, the growth was 21.6% (inactive).
